The record followed here is PubChem BioAssay AID1159524 (National Center for Advancing Translational Sciences (NCATS), 2015).

Out of some 410,000 compounds screened, about 5,100 (1.2%) were called active. Another 8% or so got no clear call; they are omitted. Calls come from the whole dose curve; tested in HEK293T cells. Many of the other results were omitted from the sample, so actives are more common in it than they were.
% is set by controls: 0 for no effect and ±100 for the full control effect; potency is the fitted concentration of half-maximal effect.

The assay is described as follows: High Throughput Screening for Foot and Mouth Disease Virus Antivirals. Note: read-out not given here; nearly all actives have a fitted effect of over 45% in size. As to conditions: FMDV antiviral cell-based qHTS; series mostly up to 57.9 µM; activity change, negative = inhibition: at the top concentration.
Turning to `Oc1c(C(c2ccc(F)cc2)N2CCN(Cc3ccccc3)CC2)sc2nc(-c3ccco3)nn12` (configuration not stated), the “activity change, negative = inhibition” value was -0.194% (inactive).

On to `Oc1ccc2c(c1)OCC1c3cc4c(cc3OC21)OCO4` (configuration not stated), for which the “activity change, negative = inhibition” value was 20.9% (inactive).

Consider `CC(C)(C)NC(=O)COC(=O)c1cc(Cl)ccc1[N+](=O)[O-]`, for which the “activity change, negative = inhibition” value was -5.35% (inactive).

For the compound `O=C1CCCCC1C(=O)c1ccccc1` (configuration not stated), the “activity change, negative = inhibition” value was -4.76% (inactive).

As to `COc1cccc(C(=O)Nc2ccc(-c3cc(C(F)(F)F)nn3-c3ccccc3)cc2)c1`, the Potency is 12.6 µM (active).

As to `COc1ccc(NC(=O)CCN2CCN(CCO)CC2)cc1`, the “activity change, negative = inhibition” value was 11.4% (inactive).

As to `Cc1ccc(CSc2nc3ccsc3c(=O)n2CCC(C)C)cc1`, the “activity change, negative = inhibition” value was -28.8% (inactive).

With `Nc1nc2c(ncn2[C@@H]2O[C@H](COP(=O)(O)OP(=O)(O)OP(=O)(O)O)[C@@H](O)C2O)c(=O)[nH]1` (some centres not stated), the “activity change, negative = inhibition” value was -4.64% (inactive).

Regarding `O=C(c1cccc(Br)c1)N1CCN(Cc2cc(=O)n3nc(-c4ccccc4)sc3n2)CC1`, the “activity change, negative = inhibition” value is -16% (inactive).

In the case of `O=C(c1csnn1)N1CCC2(CCN(Cc3nccs3)CC2)CC1`, the “activity change, negative = inhibition” value is -6.87% (inactive).

In the case of `COc1ccccc1Cc1nc2ccccc2nc1SCC(=O)N1CCCc2ccccc21`, the “activity change, negative = inhibition” value is -15.7% (inactive).

Take `COc1cccc(Cn2c(=O)cnc3cncnc32)c1`: the “activity change, negative = inhibition” value is -1.66% (inactive).

On to `CCn1c2ccccc2c2nnc(SCC(=O)O)nc21`, for which the “activity change, negative = inhibition” value was -12.5% (inactive).

Consider `Cc1ccc(NC(=O)CSc2nc3c([nH]c4ccccc43)c(=O)n2-c2ccccc2)c(C)c1`, for which the “activity change, negative = inhibition” value was -23.2% (inactive).

In the case of `CCCCN1CC(c2nc3ccccc3n2CCCCOc2ccc(C)cc2C)CC1=O` (configuration not stated), the Potency was 39.8 µM (active).

Consider `O=c1c(O)c(-c2ccc(O)cc2)oc2ccccc12`, for which the “activity change, negative = inhibition” value was 39.4% (inactive).

On to `Cc1ccc(-n2ncc3c(=O)n(Cc4cccc(C(F)(F)F)c4)cnc32)cc1C`, for which the “activity change, negative = inhibition” value was -4.06% (inactive).

Regarding `COc1cccc(NC(=O)N2CCN(C(=O)c3nsc4ccccc34)CC2)c1`, the “activity change, negative = inhibition” value is 17.7% (inactive).

For the compound `COc1ccc(CCNC(=O)CCn2c(=O)c3ccccc3n(CC(=O)NCC3CCCO3)c2=O)cc1OC` (configuration not stated), the “activity change, negative = inhibition” value was 5.3% (inactive).

`CCOC(=O)c1ccc(NC(=O)CC2C(=O)N(c3cccc(OC)c3)C(=O)N2C2CCCCC2)cc1` (configuration not stated): the “activity change, negative = inhibition” value was -24.8% (inactive).

For the compound `Cc1ccccc1-c1nc(CS(=O)(=O)CC(=O)Nc2cc(Cl)cc(Cl)c2)c(C)o1`, the “activity change, negative = inhibition” value is -29.4% (inactive).

As for `C[N+](C)(C)CCCCCNCC12CC3CC(CC(C3)C1)C2`, the “activity change, negative = inhibition” value was -8.71% (inactive).

Turning to `CN(Cc1cccc2ncccc12)C(=O)c1cnn(-c2nccc(-c3ccccc3F)n2)c1C1CC1`, the Potency is 3.98 µM (active).

As to `C1CC[C@H]([C@@]23C[C@H](C[C@H]4CCCN[C@H]42)[C@@H]2CCCCN2C3)NC1`, the “activity change, negative = inhibition” value is -4.28% (inactive).

In the case of `CC(=O)Nc1ccc(C(=O)Nc2nc(-c3cc(C)n(Cc4ccccc4)c3C)cs2)cc1`, the Potency is 22.4 µM (active).

For the compound `Cn1cnc([N+](=O)[O-])c1Sc1n[nH]c(N)n1`, the “activity change, negative = inhibition” value is -7.25% (inactive).

Consider `c1ccc2c(NC3C4CC5CC(C4)CC3C5)nc(N3CCOCC3)nc2c1` (configuration not stated), for which the Potency was 25.1 µM (active).

Consider `COc1ccc(CNC(=O)c2ccc(NC(=O)N3CC4CCCN4c4ccccc43)cc2)cc1` (configuration not stated), for which the “activity change, negative = inhibition” value was -8.63% (inactive).

In the case of `CC(C)CNc1ncnc2c1cnn2Cc1ccc(Cl)cc1`, the “activity change, negative = inhibition” value was -26.3% (inactive).

With `CCOc1ccc(NC(=O)C(C)N2C(=O)c3ccccc3C2=O)cc1` (configuration not stated), the “activity change, negative = inhibition” value is -20.8% (inactive).

With `COc1ccccc1-c1ccnc(-n2ncc(C(=O)NCCCN3CCOCC3)c2C)n1`, the “activity change, negative = inhibition” value is -20.6% (inactive).

With `Cc1ccc(S(=O)(=O)N(C)CC(=O)NCCc2c[nH]c3ccccc23)cc1`, the Potency was 15.8 µM (active).

Consider `CCCCn1c(SCC(=O)N2CCCC2=O)nc2cc(S(N)(=O)=O)ccc21`, for which the “activity change, negative = inhibition” value is -13% (inactive).

Consider `O=C(CCl)Nc1ccc(Sc2ccc(NC(=O)CCl)cc2)cc1`, for which the Potency is 7.94 µM (active).

With `Cc1ccccc1C(=O)NCc1nc(-c2ccc(Cl)cc2)no1`, the “activity change, negative = inhibition” value was -24.1% (inactive).

With `CC(NS(=O)(=O)c1ccc(Br)cc1)C(=O)NCC1CCCO1` (configuration not stated), the Potency is 1 µM (active).

Take `CC1Oc2ccccc2N(Cc2cccnc2)C1=O` (configuration not stated): the “activity change, negative = inhibition” value is 6.82% (inactive).

In the case of `CC1(C)OC2CC3C4CCC5=CC(=O)CCC5(C)C4(F)C(O)CC3(C)[C@]2(C(=O)CCl)O1` (some centres not stated), the “activity change, negative = inhibition” value is 28.9% (inactive).

As to `CCOC(=O)C1CCCN(C(=O)c2ccc(-n3ccc4ccccc43)s2)C1` (configuration not stated), the “activity change, negative = inhibition” value was -12.6% (inactive).

For `Cc1nn(CC(=O)NCC2CCCO2)c(=O)c2cc3ccccc3n12` (configuration not stated), the “activity change, negative = inhibition” value was 2.47% (inactive).

As for `Cc1ccc(S(=O)(=O)NCCC(=O)Nc2cccc(S(N)(=O)=O)c2)cc1C`, the “activity change, negative = inhibition” value is 10.4% (inactive).

As for `O=C(O)CC(SCC(=O)Nc1ccc(Br)cc1)C(=O)O` (configuration not stated), the “activity change, negative = inhibition” value is -8.01% (inactive).

Consider `CCOC(=O)CN(C(=O)COc1nc(C)cc(C)c1C#N)c1ccc(Cl)cc1`, for which the “activity change, negative = inhibition” value is -18.7% (inactive).

Take `O=C(Oc1cc(OC(=O)c2ccccc2)c2c(c1)OC(c1ccc(OC(=O)c3ccccc3)c(OC(=O)c3ccccc3)c1)[C@@H](OC(=O)c1ccccc1)C2)c1ccccc1` (some centres not stated): the “activity change, negative = inhibition” value is 7.22% (inactive).

As for `C[C@@H]1C[C@@H]2O[C@H]2/C=C\C=C\C(=O)Cc2c(Cl)c(O)cc(O)c2C(=O)O1`, the Potency is 0.1 µM (active).

Turning to `Cn1c(SCC(=O)N2CCCc3ccccc32)nc2ccccc2c1=O`, the Potency is 12.6 µM (active).

As to `C=C(C)C1CC=C(CO)CC1` (configuration not stated), the “activity change, negative = inhibition” value is -0.494% (inactive).
